An excerpt weighted towards active compounds, which were near 3% of everything screened.
Vc quorum ag: inducers of Vibrio cholerae quorum light production without autoinducers, primary screen, BH1578 luxS cqsA deficient, single point. AID 588436, 2011. activation, % at 18.7 µM. actives 0.16% (n = 350,000). V. cholerae BH1578 lux reporter, luminescence, 6 h; in the data active = activation mostly above about 9.7%, no sharp cut-off
GDH-TPI counter-1: GDH-TPI coupling enzyme inhibitors, primary screen, artefact control for M. tuberculosis FBA inhibitor project, biochemical, absorbance, full deck; actives 1.2% (n = 360,000); inhibition, % at 4.8 µM; GDH-TPI coupled enzyme counterscreen, NADH absorbance; in the data active = inhibition above about 30%
Mtb FBA inh: Mtb FBA enzyme inhibitors, primary screen, biochemical, fluorescence, strain H37Rv | purified M. tuberculosis FBA, fluorescence read-out | inhibition, % at 1 µM | actives 2.3% (n = 360,000)
Target sequence (P9WQA3 whole entry, looked up): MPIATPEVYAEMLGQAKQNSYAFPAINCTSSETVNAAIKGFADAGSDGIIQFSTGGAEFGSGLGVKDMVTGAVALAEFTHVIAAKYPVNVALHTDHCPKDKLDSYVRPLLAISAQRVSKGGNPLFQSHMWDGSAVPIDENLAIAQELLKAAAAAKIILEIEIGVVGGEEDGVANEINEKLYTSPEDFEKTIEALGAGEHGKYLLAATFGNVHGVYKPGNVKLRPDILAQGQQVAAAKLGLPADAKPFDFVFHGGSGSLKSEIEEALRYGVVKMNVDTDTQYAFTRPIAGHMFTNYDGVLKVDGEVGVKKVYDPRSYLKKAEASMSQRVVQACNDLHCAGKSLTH
BioA inh: M. tuberculosis BioA enzyme inhibitors, primary screen, biochemical, plate reader, single point, HTS; 7,8-diaminopelargonic acid synthase BioA (Mycobacterium tuberculosis); actives 0.096% (n = 360,000); inhibition, % at 9.99 µM; purified M. tuberculosis BioA enzyme; in the data active = inhibition above about 40%
Mtb FBA confirm: M. tuberculosis aldolase blockers, biochemical, fluorescence, strain H37Rv, confirmation. inhibition, % at 1 µM. purified M. tuberculosis FBA, fluorescence read-out. actives 78% (n = 5,600). shares compounds with Mtb FBA inh. AID 651616, 2012
GDH-TPI counter-2: GDH-TPI coupling enzyme inhibitors, artefact control for M. tuberculosis FBA inhibitor project, biochemical, fluorescence, high throughput. actives 81% (n = 5,600). GDH-TPI coupled enzyme counterscreen. inhibition, % at 1 µM. shares compounds with Mtb FBA inh; in the data active = inhibition above about 10%
GDH-TPI dose: GDH-TPI coupling enzyme inhibitors, dose response, artefact control for M. tuberculosis FBA inhibitor project, biochemical, fluorescence, IC50; shares compounds with Mtb FBA inh; actives 79% (n = 170); IC50, µM; GDH-TPI coupled enzyme assay, artifact counterscreen; call rule not given here
Of the large screens only hits and unclear results are named; the others gave an inactive call (follow-up assays come after a bar, where shown). Rule as the data show it, unless noted: active = inhibition above about 27%; inactive = the rest.

CCCC(NC(=O)Cc1c(C)c2c(cc(C)c3c(C)coc32)oc1=O)C(=O)O (stereo unspecified)	Mtb FBA inh 55.1 | Mtb FBA confirm inactive | GDH-TPI counter-2 inactive
COc1ccc(NC(=O)Nc2ccc3c(c2)CC(=O)N([C@@H](C)CO)C[C@@H](C)[C@H](CN(C)Cc2ccc(C(=O)O)cc2)O3)cc1	none (no result: Vc quorum ag, GDH-TPI counter-1, Mtb FBA inh)
Cc1cccn2c(=O)c3cc(S(=O)(=O)c4ccccc4)c(=N)n(Cc4ccco4)c3nc12	none
O=C(Oc1ccccc1/C=C\C(=O)c1cc2ccccc2o1)c1ccccc1	none (no result: BioA inh)
Cc1ccc(S(=O)(=O)NNC(=O)c2ccccc2-n2cccc2)cc1	Mtb FBA inh 32 | Mtb FBA confirm 57 | GDH-TPI counter-2 52
Cc1[nH]c2ccccc2c1N=Nc1c(C)n(C)n(-c2ccccc2)c1=O	none (no result: BioA inh)
O=C(N[C@@H]1CC[C@H](CCn2cc(C3CCCCC3)nn2)O[C@@H]1CO)c1cccnc1	none (no result: Vc quorum ag, GDH-TPI counter-1, Mtb FBA inh)
c1csc(CNc2nc(Oc3ccncc3)c3sccc3n2)c1	Mtb FBA inh 43.0 | Mtb FBA confirm 64.5 | GDH-TPI counter-2 50.6
CC(=O)N1[C@@H]2c3ccc(-c4ccccc4)c(=O)n3C[C@H]1[C@H](CO)[C@H]2C(=O)Nc1ccccc1	none (no result: Vc quorum ag, GDH-TPI counter-1, Mtb FBA inh)
O=C(c1ccc(Cl)c(S(=O)(=O)N2CCCCCC2)c1)N1CCCC(C(F)(F)F)C1 (stereo unspecified)	Mtb FBA inh 45 | Mtb FBA confirm 65 | GDH-TPI counter-2 46
CCN(CC)c1ccc(-c2nn3c(-c4ccccc4OC)nnc3s2)cc1	Mtb FBA inh 31 | Mtb FBA confirm 52 | GDH-TPI counter-2 31
O=C(COc1ccc2oc(-c3ccccc3)cc(=O)c2c1)NCc1ccco1	Mtb FBA inh 30.1 | Mtb FBA confirm 89.7 | GDH-TPI counter-2 69.4
COC(=O)C1=CN(C(C)c2ccccc2)C=C(C(=O)OC)C1c1cc(OC)c(OC)c(OC)c1 (stereo unspecified)	Mtb FBA inh 71.3 | Mtb FBA confirm 52.1 | GDH-TPI counter-2 47.8
C[C@H](CO)N1C[C@H](C)[C@H](CN(C)Cc2ccncc2)Oc2ncccc2C1=O	none (no result: Vc quorum ag, GDH-TPI counter-1, Mtb FBA inh)
CNc1cncc(-c2ccccc2NC(C)=O)n1	none
COc1cccc(-c2cnc3c(c2)C(=O)N([C@H](C)CO)C[C@H](C)[C@@H](CN(C)C(C)=O)O3)c1	none (no result: Vc quorum ag, GDH-TPI counter-1, Mtb FBA inh)
CCN(CC)C(=O)COc1ccc2c3c(c(=O)oc2c1)CCCC3	Mtb FBA inh 50 | Mtb FBA confirm 40 | GDH-TPI counter-2 41
CNC[C@@H]1Oc2ccc(NS(=O)(=O)c3ccc(OC)cc3)cc2CC(=O)N([C@@H](C)CO)C[C@@H]1C	none (no result: Vc quorum ag, GDH-TPI counter-1, Mtb FBA inh)
Brc1c(CSc2nc3ccccc3o2)nc2ncccn12	Mtb FBA inh 62.6 | Mtb FBA confirm 63.4 | GDH-TPI counter-2 42.9
Cn1c(-c2ccc(C=O)s2)nc2c3ccccc3c3ccccc3c21	Mtb FBA inh 53 (no result: BioA inh) | Mtb FBA confirm 37 | GDH-TPI counter-2 37
Nc1nccc(/C=C/c2c(F)cccc2Cl)n1	none (no result: BioA inh)
COc1ccc2c(CN3CCCCCCC3)cc(=O)oc2c1	Mtb FBA inh 82 (no result: Vc quorum ag, GDH-TPI counter-1) | Mtb FBA confirm inactive | GDH-TPI counter-2 inactive
CSc1nnc(-c2ccc(S(=O)(=O)N3CCCC3)cc2)n1C	Mtb FBA inh 46.5 | Mtb FBA confirm 92.1 | GDH-TPI counter-2 71.1
Cc1coc2c1c(C)cc1oc(=O)c(CC(=O)NCCCN3CCCC3=O)c(C)c12	Mtb FBA inh 66.1 | Mtb FBA confirm inactive | GDH-TPI counter-2 inactive | GDH-TPI dose 2.31
O=C(NCc1cccnc1)c1ccc(-c2cc3ccccc3oc2=O)cc1	Mtb FBA inh 54 (no result: BioA inh) | Mtb FBA confirm inactive | GDH-TPI counter-2 inactive
C[C@@H]1CN([C@@H](C)CO)C(=O)Cc2cc(NC(=O)Cn3cnnn3)ccc2O[C@H]1CN(C)Cc1ccc(C(=O)O)cc1	none (no result: Vc quorum ag, GDH-TPI counter-1, Mtb FBA inh)
Cc1ccccc1N/N=C1\CCCNC1=O	none
O=C(CN1CCOCC1)N[C@@H]1CC[C@H](CCn2cc(C3CCCCC3)nn2)O[C@H]1CO	none (no result: Vc quorum ag, GDH-TPI counter-1, Mtb FBA inh)
COc1ccccc1NC(=O)N[C@H]1CC[C@@H](CCn2cc(-c3ccccc3)nn2)O[C@@H]1CO	none (no result: Vc quorum ag, GDH-TPI counter-1, Mtb FBA inh)
CC(C)Cn1cc(C(=O)NCCCN2CCCC2=O)c2c3ccccc3n(C)c2c1=O	Mtb FBA inh 33.3 | Mtb FBA confirm inactive | GDH-TPI counter-2 inactive
COc1ccc(NC(=O)N(C)C[C@@H]2OCCCC[C@H](C)Oc3ccc(NS(=O)(=O)c4ccc(Cl)cc4)cc3C(=O)N([C@H](C)CO)C[C@@H]2C)cc1	none (no result: Vc quorum ag, GDH-TPI counter-1, Mtb FBA inh)
CCCN(CC(=O)Nc1ccc(Cl)cc1Cl)C(=O)/C=C/c1cccc([N+](=O)[O-])c1	none
CCc1cc(=O)oc2cc(C)cc(OC(C)C(=O)NCC(O)c3ccccc3)c12 (stereo unspecified)	Mtb FBA inh 58.6 | Mtb FBA confirm active | GDH-TPI counter-2 active
CCOc1ncccc1C(=O)OCC(=O)Nc1ccc(-c2nc3ccc(C)cc3s2)cc1	Mtb FBA inh 34 (no result: BioA inh) | Mtb FBA confirm 33 | GDH-TPI counter-2 23
CCOC(=O)c1cnc2oc3ccccc3n2c1=O	none
OCCCCc1nccc2c1[nH]c1ccccc12	Mtb FBA inh 69 (no result: BioA inh) | Mtb FBA confirm active | GDH-TPI counter-2 186
Fc1ccc(C2=NN(c3ccccc3)C(c3ccco3)C2)cc1 (stereo unspecified)	Mtb FBA inh 48 (no result: BioA inh) | Mtb FBA confirm 60 | GDH-TPI counter-2 48
Brc1c(CSc2nncn2-c2ccccc2)nc2ncccn12	Mtb FBA inh 83.3 | Mtb FBA confirm 103.2 | GDH-TPI counter-2 74.6
CSc1ncc(C(=O)O)c(C)n1	none
COC(=O)C1=CN(Cc2ccc(F)cc2)C=C(C(=O)OC)C1c1cc(OC)c(OC)c(OC)c1	Mtb FBA inh 28.7 | Mtb FBA confirm inactive | GDH-TPI counter-2 inactive | GDH-TPI dose 2.92
COc1cc(NC(=O)Nc2ccc(Cl)c(Cl)c2)c(C(=O)O)cc1OC	Mtb FBA inh 104 | Mtb FBA confirm 49 | GDH-TPI counter-2 47
CCC(=O)Nc1ccc2c(c1)C(=O)N(C)C[C@H](OC)[C@H](C)CN(Cc1cccnc1)[C@@H](C)CO2	none (no result: Vc quorum ag, GDH-TPI counter-1, Mtb FBA inh)
CCCNC(=O)C(=O)NCC1CCCN1CC (stereo unspecified)	Mtb FBA inh 29 | Mtb FBA confirm inactive | GDH-TPI counter-2 13
Cc1cc(NCc2ccccc2)n2ncc(-c3ccccc3)c2n1	Mtb FBA inh 28 | Mtb FBA confirm 123 | GDH-TPI counter-2 123
Cc1[nH]nc2c1C(c1ccsc1)C1=C(CC(C)(C)CC1=O)N2 (stereo unspecified)	Mtb FBA inh 55 (no result: BioA inh) | Mtb FBA confirm 51 | GDH-TPI counter-2 38
